Screening data as filed in PubChem BioAssay.
DT40 TDP1 CPT: DT40-hTDP1 cell growth loss with CPT; 12% of 420,000 active; chicken DT40 Tdp1-/-;hTDP1 cells + 20 nM CPT, ATP luminescence, 48 h; Potency, µM (titrated, usually from 46.2 µM), for inactives: top-dose activity change, negative = growth inhibition, actives largely listed as inhibitors; also: % is scaled to controls: 0 for no effect and ±100 for the full control effect; nearly all actives have a fitted effect of over 55% in size
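Chicken DT40 Tdp1-/- cells complemented with human TDP1, 400 cells/well, exposed to compounds plus 20 nM camptothecin for at least 48 h at 37 C; viability read as ATP content by CellTiter-Glo luminescence.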
TDP1 inh: inhibitors of human tyrosyl-DNA phosphodiesterase TDP1; 0.28% of 350,000 active; recombinant TDP1, AlphaScreen DNA substrate cleavage; Potency, µM (series often up to 130 µM), inactives show at the highest dose activity change, negative = inhibition, actives largely listed as inhibitors; Q9NUW8; AID 485290; also: % is scaled to controls: 0 for no effect and ±100 for the full control effect; nearly all actives have a fitted effect of over 40% in size
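Recombinant human Tdp1 (E. coli-expressed, 1 nM final) preincubated with compounds 15 min at room temperature, then 5'-biotin/3'-phosphotyrosine-FITC DNA substrate (15 nM final) added for 5 min. AlphaScreen beads (10 ug/ml final) added 10 min; cleavage lowers signal.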
DT40 TDP1 no CPT: qHTS for Inhibitors of human tyrosyl-DNA phosphodiesterase 1 (TDP1): qHTS in cells in absence of CPT; 15% of 420,000 active; Potency, µM (top dose mostly 46.2 µM), inactives show top-dose activity change, negative = growth inhibition, hits mostly inhibitors; DT40 Tdp1-/- hTDP1 cells, no CPT, ATP luminescence, 48 h; also: % is scaled to controls: 0 for no effect and ±100 for the full control effect; nearly all actives have a fitted effect of over 55% in size
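Luminescent ATP content (CellTiter-Glo) served as the growth readout. Knockout chicken DT40 cells expressing human TDP1 were exposed to compounds without camptothecin for a minimum 48 hr at 37 °C.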
ClpP mod: qHTS Assay for Activators of ClpP. ATP-dependent Clp protease proteolytic subunit (Bacillus subtilis (strain 168)), P80244. purified B. subtilis ClpP, FRET peptide cleavage, 20 min. Potency, µM (series often up to 57.5 µM), for the others: top-dose activity change, negative = active. 1.9% of 340,000 active; active = well fitted falling curve with a large enough effect; inconclusive = small, poorly fitted or top-dose-only effect; inactive = no such curve, though single readings can be large or run the other way; also: the source files actives as falling curves though it sought activators and does not explain the sign; nearly all actives have a fitted effect of over 65% in size
Target sequence (P80244 whole entry, looked up): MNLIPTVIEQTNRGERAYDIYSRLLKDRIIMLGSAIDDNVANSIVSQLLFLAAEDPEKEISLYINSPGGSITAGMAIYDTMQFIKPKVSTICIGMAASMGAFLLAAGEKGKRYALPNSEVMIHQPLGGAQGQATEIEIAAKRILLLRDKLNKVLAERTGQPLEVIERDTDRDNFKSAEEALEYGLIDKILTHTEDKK
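Buffer: 100 mM Tris/HCl pH8, 100 mM KCl, 0.05% low protease BSA, 2.5% glycerol, 0.01% Tween-20. ClpP 10 microg/mL final; 20 min RT; delta FRET normalized to ADEP and DMSO controls.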
An asterisk follows results filed as active; ? = inconclusive; / = not tested or not shown; [ ] = dose if it differs, or a comment. Shown are actives, neighbours in structure and some others; about 17% of the full set was active somewhere. Unless noted, calls follow the shape of the dose curve; as a rule, active = well fitted curve in the direction sought with a large enough effect; inconclusive = small, poorly fitted or top-dose-only effect, or another doubt; inactive = no such curve, though single readings can be large; an effect the other way counts as inactive or inconclusive. Potency is read from the fitted curve at half-maximal effect.

SMILES	DT40 TDP1 CPT	TDP1 inh	DT40 TDP1 no CPT	ClpP mod
CCN(CC)C(=O)CSc1nc2ccccc2c(=O)n1CCC(=O)N1CCN(c2ccccc2)CC1	16µM*	4%	?	0%
C#CCOCCOCCOCCNc1nc(N2CCN(C(=O)CCCCCCCCCCNC(=O)[C@H]([C@@H](C)CC)n3cc(CCCCCN)nn3)CC2)nc(N2CCN(C(=O)CCCCCCCCCCNC(=O)[C@@H]([C@H](C)O)n3cc(C)nn3)CC2)n1	16µM*	7%	?	-2%
COc1cc(N(C)C)c(OC)cc1/C=C1\C=Cc2ccccc21	?	/	13µM*	-2%
COc1ccc(/C=C(/NC(=O)c2cccc([N+](=O)[O-])c2)C(=O)O)cc1	-1%	-4%	7%	1%
CN(C)CCCNc1nc(-c2ccccc2)c2c(c1C#N)CC(C)(C)OC2	?	4%	?	4%
COc1ccc(C(=O)/C=C/c2ccc(N(C)C)cc2)c(OC)c1	7.3µM*	1%	10µM*	-1%
Cc1[nH]c2ccccc2c1C(=O)COC(=O)c1ccc2c(=O)n3c(nc2c1)CCC3	-29%	-1%	-20%	-4%
CCN(CC)S(=O)(=O)c1ccc(C(O)=C(C#N)c2nc3ccccc3n2C)cc1	16µM*	/	13µM*	/
CCOC(=O)C1CCN(c2ncnc3c2cnn3C)CC1	3%	/	-27%	-2%
Cc1ccc(Cl)cc1-n1ncc2c(NC3CCCCC3)ncnc21	9.2µM*	13%	15µM*	-2%
CC(=O)Nc1ccc(S(=O)(=O)NCC(=O)OCC(=O)N2CC(C)OC(C)C2)cc1 (stereo not given)	-1%	0%	2%	0%
Cc1cc(C)cc(OCC(=O)N/N=C/c2ccc([N+](=O)[O-])o2)c1	-89%	-2%	?	54%
CN(c1ccc(Cl)cc1)S(=O)(=O)c1nnc(NC(=O)C(C)(C)C)s1	-18%	/	2%	-2%
CCn1nc(C)c(CNC(=O)c2ccc(OC3CCN(Cc4ccccn4)CC3)cc2)c1C	6.5µM*	3%	2.9µM*	-2%
CC1(C)C(=O)C=CC(=O)C(C)(C)C(=O)C=CC(=O)C(C)(C)C2=CC=C(O2)C(C)(C)C(=O)C=CC1=O	0.82µM*	/	0.82µM*	1%
COc1ccc(OC)c(NC(=O)c2cccnc2Sc2ccccc2)c1	12%	-3%	9%	-2%
COc1ccccc1NC(=O)N(Cc1ccco1)Cc1cc2cccc(C)c2[nH]c1=O	16µM*	3%	29µM*	-4%
c1ccc(CSc2ncnc3c2oc2ccccc23)cc1	?	/	?	-9%
CCN(CC)S(=O)(=O)c1ccc(S(=O)(=O)N2CCN(C(=O)c3ccco3)CC2)cc1	-15%	3%	-4%	0%
CCOC(=O)c1[nH]c2cc3c(cc2c1NC(=O)CN1CCc2ccccc2C1)OCO3	16µM*	2%	12µM*	3.2µM*
CCC(=O)N(C)C[C@H]1Oc2ncc(C#Cc3ccncc3)cc2C(=O)N([C@@H](C)CO)C[C@@H]1C	27%	/	-5%	-2%
O=C(Nc1cccc(F)c1)N(Cc1ccc(Cl)cc1)CC(O)C(F)(F)F (stereo not given)	?	6%	26µM*	1%
Oc1ccc(/C=N/N(Cc2ccccc2)c2ccccc2)c(O)c1O	26µM*	10%	18µM*	/
CSc1nn(Cc2ccc(Cl)cc2)c(N(C(C)=O)C(C)=O)c1S(=O)(=O)c1ccccc1	16µM*	-3%	?	-1%
CC(C)N(C(=O)N1CCN(c2ccnc3cc(Cl)ccc23)CC1)C(C)C	12µM*	/	9.2µM*	/
SMILES	DT40 TDP1 CPT	TDP1 inh	DT40 TDP1 no CPT	ClpP mod
CCCCNC(=O)c1cc2c(=O)n3cccc(C)c3nc2n1C	/	1%	/	/
Cc1ccn2c(=O)cc(COc3ccc(NC(=O)COc4ccc(Cl)cc4)cc3)nc2c1	-2%	3%	-1%	-2%
CCOC(=O)c1[nH]c(C)c(CCC(=O)NCc2ccc(OC(C)C)cc2)c1C	?	0%	?	0%
Cc1cc(C)cc(C(=O)NCC(c2ccc(N(C)C)cc2)N2CCCC2)c1 (stereo not given)	15µM*	4%	16µM*	0%
CCCCN(C)CC(O)Cn1cc(/C=C/C(=O)c2ccc(OC)c(OC)c2)c2ccccc21 (stereo not given)	18µM*	8%	21µM*	-1%
COc1cccc(COC(=O)Cc2ccc(S(=O)(=O)N3CCOCC3)s2)c1OC	11%	1%	5%	-2%
Cc1cc(OC(=O)c2ccccc2C(F)(F)F)c([N+](=O)[O-])c(=O)[nH]1	-10%	/	0%	2%
CC(=O)N/N=C\c1ccccc1OC/C=C/c1ccccc1	16µM*	5%	?	-2%
Cn1ncc2c(NCc3ccccc3Cl)nc(NCCO)nc21	?	6%	?	-13%
O=C(O)[C@H]1CN(C/C=C/P(=O)(O)O)CCN1	7%	4%	1%	/
O=C(Nc1c(F)cccc1F)c1cnc(N2CCN(c3ccccn3)CC2)c2ccccc12	23µM*	1%	23µM*	?
CC1(C(=O)NCc2cccc3ccccc23)CCN1C(=O)C1(c2ccccc2)CCCC1 (stereo not given)	23µM*	/	21µM*	-1%
COc1cc2c(NC3CCN(C)CC3)nc(N3CCCN(C)CC3)nc2cc1OCc1ccccc1	2.8µM*	/	2.8µM*	4%
O=C(NCc1ccccc1)C(c1ccco1)N(C(=O)c1csnn1)C1CC1 (stereo not given)	11%	1%	13%	/
COc1ccccc1C1C2=C(N=C3SCC(=O)N31)c1ccccc1CC2 (stereo not given)	?	7%	?	-2%
COc1cc2nc(Cl)nc(NC3CCN(Cc4ccccc4)CC3)c2cc1OC	7.1µM*	/	10µM*	0%
O=C(CCCCn1c(=O)c2ccccc2n(Cc2ccccc2F)c1=O)NC1CCN(Cc2ccccc2)CC1	?	3%	16µM*	/
COc1ccc(C(=O)Nc2cc(C)c(O)c(-c3nc4ccccc4s3)c2)cc1OC	/	2%	/	-1%
CCC(C)(NC(=O)c1ccc2c(c1)OCO2)C(=O)NC1CCCCC1 (stereo not given)	3%	0%	-1%	/
CCN1CCN(c2cc(C)c3cc(NC(=O)CCC(=O)N4CCN(c5ccccc5OC)CC4)ccc3n2)CC1	1%	-6%	?	/
COc1cc(OC)c(NC(=O)C2=C(C)C(=O)OC23CCN(C(C)=O)CC3)cc1Cl	11%	5%	6%	1%
CCCNC(=O)c1ccc2c(=O)c(O)c(-c3ccc(C)cc3)[nH]c2c1	?	2%	?	-10%
COc1ccc(C(=O)NCCOc2cccc(Oc3ccccc3)c2)cc1OC	?	1%	12µM*	-4%
CC(=O)c1ccc(C(=O)N(Cc2cccnc2)c2nc3c(C)c(C)ccc3s2)cc1	23µM*	3%	16µM*	-1%
Cc1nc2sc3c(NCc4ccco4)ncnc3c2c2c1COC(C)(C)C2	?	2%	23µM*	-28%
O=C(O)c1cccc(NC2=C(Cl)C(=O)c3ccccc3C2=O)c1	12µM*	-2%	13µM*	0%
